Results filed as inconclusive are left out. The source made the active and inactive calls. The calls were made as follows, unless noted: active = hit-call score of the fitted dose curve at least 0.9, where 1 is the maximum; inconclusive = response in the unintended direction; inactive = score below 0.9.
How the values were obtained:
[1] = target: Nuclear receptor subfamily 4 group A member 2 (Homo sapiens) (UniProt P43354); experiment: ATG_NURR1_TRANS: Attagene TRANS-FACTORIAL HepG2 Assay for human Nuclear Receptor Related Protein 1 (NURR1) (AID 2282985); conditions: HepG2 Attagene TRANS reporter, mRNA readout
Nuclear receptor subfamily 4 group A member 2 (Homo sapiens), sequence (P43354 whole entry, looked up, the tested form may be a part): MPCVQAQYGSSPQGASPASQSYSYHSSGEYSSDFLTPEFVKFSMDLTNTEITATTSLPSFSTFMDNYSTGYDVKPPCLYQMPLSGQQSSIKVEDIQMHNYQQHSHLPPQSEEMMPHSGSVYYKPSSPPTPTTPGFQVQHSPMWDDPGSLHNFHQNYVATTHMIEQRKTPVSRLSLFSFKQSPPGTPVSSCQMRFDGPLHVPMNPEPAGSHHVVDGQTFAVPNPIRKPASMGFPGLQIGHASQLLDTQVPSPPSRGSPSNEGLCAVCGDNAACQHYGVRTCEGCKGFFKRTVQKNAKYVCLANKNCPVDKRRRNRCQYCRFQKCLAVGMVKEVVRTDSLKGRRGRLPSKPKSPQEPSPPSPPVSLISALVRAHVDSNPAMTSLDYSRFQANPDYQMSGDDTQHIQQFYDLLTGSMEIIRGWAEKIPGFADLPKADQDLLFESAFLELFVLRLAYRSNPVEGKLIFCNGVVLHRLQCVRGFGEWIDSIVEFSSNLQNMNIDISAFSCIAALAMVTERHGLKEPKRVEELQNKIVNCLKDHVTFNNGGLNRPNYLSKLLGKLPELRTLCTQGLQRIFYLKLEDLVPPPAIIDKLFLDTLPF
Outline: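 Reporter transcript induction, measured by RT-PCR with fluorescent labelling, HpaI digestion and capillary electrophoresis, after 24 hr dosing of human HepG2 cells transiently expressing an exogenous NR-Gal4 fusion with GAL4-UAS-driven reporters; DMSO as baseline.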

[2] = BSK_3C_TissueFactor: BioMAP Diversity Plus: 3C Assay for Tissue Factor Biomarker Activity (AID 2282997; active = hit-call score of the fitted dose curve at least 0.9, where 1 is the maximum; inactive = score below 0.9); conditions: BioMAP 3C HUVEC, tissue factor biomarker readout; actives raise or lower the signal
Outline: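 Tissue Factor measured by ELISA, 24 h after treatment of primary HUVEC in the BioMAP 3C setting.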

[3] = BSK_3C_uPAR: BioMAP Diversity Plus: 3C Assay for Urokinase-type plasminogen activator receptor (uPAR) Biomarker Activity (AID 2282998; active = hit-call score of the fitted dose curve at least 0.9, where 1 is the maximum; inactive = score below 0.9); conditions: BioMAP 3C HUVEC, uPAR biomarker ELISA; actives raise or lower the signal
Outline: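 Primary human umbilical vein endothelial cells, 3C system; surface uPAR measured by ELISA 24 h after dosing. Cytotoxicity via SRB total protein in parallel cultures; bidirectional fit against DMSO.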

[4] = BSK_4H_Eotaxin3: BioMAP Diversity Plus: 4H Assay for Eotaxin 3 Biomarker Activity (AID 2283000; active = hit-call score of the fitted dose curve at least 0.9, where 1 is the maximum; inactive = score below 0.9); conditions: primary human endothelial cells (HUVEC); actives raise or lower the signal
Outline: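 Eotaxin-3 (CCL26) levels were measured by ELISA in HUVEC primary cultures 24 h post-dosing. Gain or loss of signal was fitted in both directions, with DMSO serving as baseline and negative control.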

[5] = read-out: Interleukin-1 alpha (IL1a), IL1A (gene 3552); experiment: BSK_BE3C_IL1a: BioMAP Diversity Plus: BE3C Assay for Interleukin-1 alpha (IL1a) Biomarker Activity (AID 2283016; active = hit-call score of the fitted dose curve at least 0.9, where 1 is the maximum; inactive = score below 0.9); conditions: primary human bronchial epithelial cells; actives raise or lower the signal
Outline: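 Signal from IL-1a ELISA, taken 24 h after chemical dosing of human bronchial epithelial cells, is compared with DMSO as baseline using bidirectional curve fitting.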

[6] = read-out: Monocyte Chemoattractant Protein-1 (MCP1), CCL2 (gene 6347); experiment: BSK_3C_MCP1: BioMAP Diversity Plus: 3C Assay for Monocyte Chemoattractant Protein-1 (MCP1) Biomarker Activity (AID 2283017; active = hit-call score of the fitted dose curve at least 0.9, where 1 is the maximum; inactive = score below 0.9); conditions: primary human endothelial cells (HUVEC); actives raise or lower the signal
Outline: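 Human umbilical vein endothelial cells (3C system) exposed to chemicals for 24 h; MCP-1 quantified by ELISA against the DMSO baseline with bidirectional fitting, and parallel SRB staining used to assess cytotoxicity.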

[7] = read-out: Monocyte Chemoattractant Protein-1 (MCP1), CCL2 (gene 6347); experiment: BSK_4H_MCP1: BioMAP Diversity Plus: 4H Assay for Monocyte Chemoattractant Protein-1 (MCP1) Biomarker Activity (AID 2283018; active = hit-call score of the fitted dose curve at least 0.9, where 1 is the maximum; inactive = score below 0.9); conditions: primary human endothelial cells (HUVEC); actives raise or lower the signal
Outline: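 Endothelial cells from umbilical vein were treated with test chemical, then after 24 h MCP-1 levels were quantified by ELISA; endpoint values came from bidirectional fitting with DMSO as baseline of activity.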

[8] = read-out: Interleukin-1 alpha (IL1a), IL1A (gene 3552); experiment: BSK_LPS_IL1a: BioMAP Diversity Plus: LPS Assay for Interleukin-1 alpha (IL1a) Biomarker Activity (AID 2283080; active = hit-call score of the fitted dose curve at least 0.9, where 1 is the maximum; inactive = score below 0.9); conditions: primary human HUVEC with PBMC; actives raise or lower the signal
Outline: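 Human umbilical vein endothelial cells co-cultured with PBMC and stimulated with LPS; IL-1a measured by ELISA 24 h after dosing. Bidirectional fitting against DMSO; cytotoxicity checked by SRB staining in parallel cultures.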

[9] = BSK_LPS_PGE2: BioMAP Diversity Plus: LPS Assay for Prostaglandin E2 (PGE2) Biomarker Activity (AID 2283082; active = hit-call score of the fitted dose curve at least 0.9, where 1 is the maximum; inactive = score below 0.9;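 as to AC50: secreted prostaglandin E2 measured by ELISA in LPS-stimulated co-culture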); conditions: primary human HUVEC with PBMC; actives raise or lower the signal
Outline: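 Compounds were added to the LPS co-culture of endothelium and PBMC, and PGE2 was measured by ELISA after 24 h. Responses in either direction were fitted with DMSO as baseline.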

[10] = target: Retinoic acid receptor RXR-alpha (Homo sapiens) (UniProt P19793); experiment: OT_NURR1_NURR1RXRa_0480: Odyssey Thera (OT) 8-hour HEK293T Protein Complementation Assay for Nurr1/retinoid X receptor (RXR) (AID 2283385)
Retinoic acid receptor RXR-alpha (Homo sapiens), sequence (P19793 whole entry, looked up, the tested form may be a part): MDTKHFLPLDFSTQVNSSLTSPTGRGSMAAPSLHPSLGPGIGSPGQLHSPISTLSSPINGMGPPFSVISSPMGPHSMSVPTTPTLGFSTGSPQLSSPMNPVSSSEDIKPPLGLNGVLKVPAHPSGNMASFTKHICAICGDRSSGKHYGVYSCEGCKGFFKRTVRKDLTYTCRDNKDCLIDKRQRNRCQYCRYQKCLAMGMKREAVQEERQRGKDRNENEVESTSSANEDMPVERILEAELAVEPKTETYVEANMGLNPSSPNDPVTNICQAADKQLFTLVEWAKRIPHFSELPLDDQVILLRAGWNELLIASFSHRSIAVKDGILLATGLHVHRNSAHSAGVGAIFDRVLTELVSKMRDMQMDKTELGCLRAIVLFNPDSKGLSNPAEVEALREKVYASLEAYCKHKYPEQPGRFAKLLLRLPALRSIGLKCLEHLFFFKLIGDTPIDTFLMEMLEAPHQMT
Outline: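 Interaction of bait and prey reconstitutes a functional reporter, whose fluorescence was measured in HEK293T cells dosed with compound for 8 hours. Signal gain relative to DMSO defined the single endpoint.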

[11] = target: Retinoic acid receptor RXR-alpha (Homo sapiens) (UniProt P19793); experiment: OT_NURR1_NURR1RXRa_1440: Odyssey Thera (OT) 24-hour HEK293T Protein Complementation Assay for Nurr1/retinoid X receptor (RXR) (AID 2283386)
Outline: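 Steps: fragment-tagged Nurr1 and RXRα expressed in HEK293T; compounds added; after 24 h, complemented reporter quantified by fluorescence intensity; signal increase over DMSO fitted as the single endpoint.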

[12] = target: Peroxisome proliferator-activated receptor gamma (Homo sapiens) (UniProt P37231); experiment: OT_PPARg_PPARgSRC1_0480: Odyssey Thera (OT) 8-hour Protein-Complementation Assay for Peroxisome Proliferator-activated Receptor Gamma / SRC-1 Co-activator (AID 2283387)
Peroxisome proliferator-activated receptor gamma (Homo sapiens), sequence (P37231 whole entry, looked up, the tested form may be a part): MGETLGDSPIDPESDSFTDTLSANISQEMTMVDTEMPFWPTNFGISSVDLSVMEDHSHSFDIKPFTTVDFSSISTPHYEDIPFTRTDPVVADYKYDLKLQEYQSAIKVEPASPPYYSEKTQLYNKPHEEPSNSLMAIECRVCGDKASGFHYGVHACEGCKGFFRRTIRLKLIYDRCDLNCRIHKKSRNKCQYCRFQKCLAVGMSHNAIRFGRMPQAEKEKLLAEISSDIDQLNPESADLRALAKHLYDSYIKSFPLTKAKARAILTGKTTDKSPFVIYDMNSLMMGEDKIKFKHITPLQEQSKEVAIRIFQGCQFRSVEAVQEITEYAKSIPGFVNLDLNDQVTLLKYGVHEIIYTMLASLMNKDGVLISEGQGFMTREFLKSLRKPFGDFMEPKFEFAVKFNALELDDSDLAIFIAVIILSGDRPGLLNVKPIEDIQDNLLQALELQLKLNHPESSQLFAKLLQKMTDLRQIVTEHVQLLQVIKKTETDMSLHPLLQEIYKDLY
Outline: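 Read-out: 488 nm N/C fluorescence ratio from complemented Venus YFP fragments, ≥350 cells per image, gain-of-signal fitted against DMSO baseline. Fusions of PPARg/SRC-1 with IFP1/IFP2 expressed transiently in HEK293T; compounds applied 8 h.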

[13] = target: Peroxisome proliferator-activated receptor gamma (Homo sapiens) (UniProt P37231); experiment: OT_PPARg_PPARgSRC1_1440: Odyssey Thera (OT) 24-hour Protein-Complementation Assay for Peroxisome Proliferator-activated Receptor Gamma/ SRC-1 Co-activator (AID 2283388)
Outline: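 HEK293T transiently transfected with PPARg/SRC-1 split-Venus YFP fusions 48 h before dosing, then treated 24 h at 37C. Fixed cells imaged; nuclear/cytoplasmic 488 nm fluorescence ratio, gain of signal versus DMSO.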

[14] = ACEA_AR_agonist_AUC_viability: ACEA Biosciences xCELLigence Real-Time Cell Analysis on Androgen Receptor Agonism for Viability (AID 2283775);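 as to AC50: viability read 80 hours after compound addition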
Outline: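 22Rv1 cells; impedance growth kinetics; 8-pt 1:4 dilutions from 100 uM top final, ≤0.5% DMSO; n = 2; 80 h read; AUC viability, loss-of-signal vs DMSO.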

[15] = ACEA_AR_antagonist_AUC_viability: ACEA Biosciences xCELLigence Real-Time Cell Analysis on Androgen Receptor Antagonism for Viability (AID 2283776);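 also: 22Rv1 human prostate cancer cells growing on impedance electrode plates; area under impedance growth curve at 80 h after dosing as viability; hits lower the growth signal relative to DMSO meaning cytotoxicity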
Outline: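 Real-time electrical impedance tracks 22Rv1 proliferation after continuous compound exposure (top 100 uM final, 1:4 steps, 8 concentrations). The 80 h area-under-curve serves as the cytotoxicity readout relative to DMSO.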

[16] = CCTE_Harrill_HTTr_Apoptosis_MCF7: CCTE's 6-hour Apoptosis Assessment for the High-Throughput Transcriptomics (HTTr) Platform, in MCF-7 cells cultured in DMEM + 10% fetal bovine serum, Harrill Lab (AID 2284011; active = hit-call score of the fitted dose curve at least 0.9, where 1 is the maximum; inactive = score below 0.9)
Outline: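 MCF-7 cells in DMEM + 10% FBS exposed 6 h to chemicals over an eight-point dilution series. Caspase-3/7 activation imaged by high-content CellEvent Green staining; fitted bidirectionally versus DMSO.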

[17] = CCTE_Harrill_HTTr_CellCount_MCF7: CCTE's Cell Proliferation Assessment for the High-Throughput Transcriptomics (HTTr) Platform, Harrill Lab (AID 2284012);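 also: cells exposed to compound for six hours; intended direction is loss of nuclei count meaning fewer cells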
Outline: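 Cell count served as viability reporter: loss of Hoechst-stained nuclei, counted by high content imaging, marks decreased growth or survival. Exposure was 6 h in MCF-7 cells across eight concentrations, with DMSO as baseline.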

[18] = target: Estrogen-related receptor gamma (Homo sapiens) (UniProt P62508); experiment: ATG_ERRg_TRANS: Attagene TRANS-FACTORIAL HepG2 Assay for human Estrogen-Related Receptor gamma (ERRg) (AID 2282977); conditions: HepG2 Attagene TRANS reporter, ERRg transactivation;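 also: hits increase reporter signal over DMSO so potencies reflect activators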
Estrogen-related receptor gamma (Homo sapiens), sequence (P62508 whole entry, looked up, the tested form may be a part): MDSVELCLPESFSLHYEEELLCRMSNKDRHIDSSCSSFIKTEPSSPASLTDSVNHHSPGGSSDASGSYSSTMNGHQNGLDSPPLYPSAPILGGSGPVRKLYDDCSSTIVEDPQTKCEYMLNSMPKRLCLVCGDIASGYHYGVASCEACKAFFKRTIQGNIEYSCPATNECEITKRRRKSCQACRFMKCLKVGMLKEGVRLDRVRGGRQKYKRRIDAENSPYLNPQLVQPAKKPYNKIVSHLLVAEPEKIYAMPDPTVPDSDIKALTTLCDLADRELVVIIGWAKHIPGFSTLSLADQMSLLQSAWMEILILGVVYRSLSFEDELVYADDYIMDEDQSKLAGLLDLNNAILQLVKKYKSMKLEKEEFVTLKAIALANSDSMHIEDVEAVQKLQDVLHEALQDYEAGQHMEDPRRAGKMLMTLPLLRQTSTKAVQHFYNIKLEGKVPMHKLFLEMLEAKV
Outline: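 Induction of reporter transcripts through a chimeric NR-Gal4 protein is quantified in transfected human HepG2 liver cells after 24 h chemical exposure, using RT-PCR with capillary electrophoresis detection and DMSO as baseline.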

[19] = target: human Retinoid X Receptor beta (RXRb), RXRB (gene 6257) (UniProt P28702); experiment: ATG_RXRb_TRANS: Attagene TRANS-FACTORIAL HepG2 Assay for human Retinoid X Receptor beta (RXRb) (AID 2283013)
human Retinoid X Receptor beta (RXRb), RXRB (gene 6257), sequence (P28702 whole entry, looked up, the tested form may be a part): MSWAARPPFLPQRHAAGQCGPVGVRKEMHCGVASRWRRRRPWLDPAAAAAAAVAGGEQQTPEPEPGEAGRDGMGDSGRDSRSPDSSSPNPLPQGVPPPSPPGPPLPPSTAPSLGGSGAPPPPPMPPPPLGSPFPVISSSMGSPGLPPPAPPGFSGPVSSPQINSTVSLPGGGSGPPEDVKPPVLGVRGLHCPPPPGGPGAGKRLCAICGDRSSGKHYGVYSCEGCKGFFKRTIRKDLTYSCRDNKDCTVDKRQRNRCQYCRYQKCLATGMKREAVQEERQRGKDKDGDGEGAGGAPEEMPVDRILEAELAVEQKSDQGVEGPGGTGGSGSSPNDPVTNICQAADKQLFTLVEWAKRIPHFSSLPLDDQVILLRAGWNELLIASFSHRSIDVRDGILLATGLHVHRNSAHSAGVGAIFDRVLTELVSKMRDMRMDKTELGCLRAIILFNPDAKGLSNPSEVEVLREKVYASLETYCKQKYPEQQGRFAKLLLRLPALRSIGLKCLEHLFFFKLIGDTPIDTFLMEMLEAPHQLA
Outline: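 Chimeric receptor-Gal4 activity was assessed in transiently transfected human HepG2 cells after 24 h exposure. Transcripts from GAL4-UAS reporters were quantified by fluorescent RT-PCR and capillary electrophoresis, with DMSO as negative control and baseline.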

[20] = ATG_ERE_CIS: Attagene CIS-FACTORIAL HepG2 Assay for Estrogen Response Element (ERE) (AID 2282940; active = hit-call score of the fitted dose curve at least 0.9, where 1 is the maximum; inactive = score below 0.9); conditions: HepG2 ERE cis-reporter, Attagene RNA transcript; actives raise or lower the signal
Outline: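 HepG2 cells transiently transfected with multiplexed cis-element reporter units, measuring endogenous transcription factor activity; ERE reporter mRNA quantified after 24 h exposure by RT-PCR, fluorescent labelling, HpaI digestion and capillary electrophoresis. Bidirectional change versus DMSO.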

Measured: AC50

O=C(CCl)c1ccccc1
inactive: [1] | [10] | [12] | [13] | [16] | [17]
active: [2] 5.4 µM | [3] 6.89 µM | [4] 4.98 µM | [5] 32.6 µM | [6] 7.4 µM | [7] 5.41 µM | [8] 3.72 µM | [9] 5.38 µM | [11] 11.6 µM | [14] 78.5 µM | [15] 69.7 µM

CC(C)(O)C#N
inactive: [10] | [11] | [12] | [13] | [14] | [15] | [16] | [17]

O=S(=O)(c1ccccc1)c1ccccc1
inactive: [18] | [2] | [3] | [4] | [5] | [6] | [7] | [8] | [9] | [16] | [17]

Nc1ccccc1C(=O)OCCc1ccccc1
active: [19] 33.4 µM
inactive: [18] | [1]

CC[N+](=O)[O-]
inactive: [1] | [19] | [11] | [12] | [13] | [15]

S=c1[nH]c2ccccc2[nH]1
inactive: [18] | [1] | [19]

CCOP(=O)(OCC)Oc1ccc([N+](=O)[O-])cc1
inactive: [19] | [10] | [11] | [12] | [13] | [16]

Nc1ccc([N+](=O)[O-])cc1N
inactive: [18]

O=C(NC(=O)c1c(F)cccc1F)Nc1ccc(Oc2ccc(C(F)(F)F)cc2Cl)cc1F
inactive: [12] | [13] | [14] | [15] | [16]
active: [11] 31.3 µM

COC(C)(C)CCC[C@H](C)C/C=C/C(C)=C/C(=O)OC(C)C
active: [1] 121 µM | [2] 20 µM | [3] 33.5 µM | [4] 29.4 µM | [5] 7.52 µM | [6] 36.9 µM | [7] 29.8 µM | [8] 36.4 µM
inactive: [18] | [9]

ClCC(Cl)Cl
inactive: [20]

C=CCO
inactive: [10] | [11] | [14]

C[C@]12CC[C@H](O)C[C@H]1CC[C@@H]1[C@@H]2C[C@@H](O)[C@]2(C)[C@@H](C3=CC(=O)OC3)CC[C@]12O
inactive: [18] | [1] | [19]

C=CC(=O)OCCCCOC(=O)C=C
inactive: [20] | [18] | [19]

N#CCNCC#N
inactive: [20] | [18] | [1]

C[C@]12CC[C@H]3[C@@H](CC[C@@]45O[C@@H]4C(O)=C(C#N)C[C@]35C)[C@@H]1CC[C@@H]2O
inactive: [16] | [17]

CC(Cc1ccc(C(C)(C)C)cc1)CN1C[C@@H](C)O[C@@H](C)C1 (some centres undefined)
inactive: [18] | [12] | [13] | [14] | [15]
active: [1] 33.4 µM | [10] 66.8 µM | [11] 81 µM

O=S(=O)(O)O
inactive: [17]

CC(C)CCCCCCCOC(=O)c1ccccc1C(=O)OCCCCCCCC(C)C
inactive: [18] | [2] | [3] | [4] | [5] | [6] | [7] | [8] | [9] | [17]

COc1ccc(CO)cc1
inactive: [2] | [3] | [4] | [19] | [5] | [6] | [7] | [8] | [9] | [17]

C[N+](=O)[O-]
inactive: [20] | [18]

Cc1ccc(C)c2ccccc12
inactive: [1] | [10] | [12] | [13] | [14]

CC(C)(C)C(O)C(Oc1ccc(-c2ccccc2)cc1)n1cncn1 (centres undefined)
active: [3] 32.2 µM | [4] 32.3 µM | [6] 32.1 µM | [7] 31.8 µM
inactive: [20] | [2] | [19] | [5] | [8] | [9] | [16] | [17]

CC(=O)/C=C/c1ccccc1
inactive: [2] | [3] | [4] | [19] | [5] | [6] | [7] | [9]
active: [8] 20 µM

C[C@]12CCC(=O)C(O)=C1CC[C@@H]1[C@@H]2CC[C@]2(C)C(=O)CC[C@@H]12
inactive: [16] | [17]
active: [20] 16.8 µM

CC(C)C(=O)Cl
inactive: [18] | [19]

O=C(CCN1CC1)OCC(CO)(COC(=O)CCN1CC1)COC(=O)CCN1CC1
inactive: [19]

O=S(=O)(O)OOS(=O)(=O)O
inactive: [19] | [10] | [12] | [13] | [14] | [15]

CCC(C)(C)O
inactive: [20] | [1] | [16] | [17]

— PubChem BioAssay (EPA / NIEHS)
